Reference: PubChem BioAssay (EPA / NIEHS)
Values joined by “and” are separate entries in the source; they are usually repeats but may differ in a detail not shown here. Identical values can stand only once. Records with an inconclusive call do not appear. Active and inactive are the calls of the source. How the source made its calls: active means hit-call score of the fitted dose curve at least 0.9, where 1 is the maximum; inconclusive means response in the unintended direction; inactive means score below 0.9.

What was measured:
[1] = ATG_XTT_Cytotoxicity: Cytotoxicity Assessment in the Attagene TRANS-FACTORIAL HepG2 Assay (AID 2283584);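 on AC50: XTT signal for cell number as viability in transfected HepG2 cells; cells exposed to compound for 24 h before reading; active means loss of viability signal versus DMSO baseline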
In short: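 24 h chemical exposure of reporter-transfected HepG2; XTT signal loss vs DMSO indicates cytotoxicity.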

[2] = TOX21_p53_BLA_p2_viability: Viability Assessment in the Tox21 HCT-116 p53 Agonism Beta-lactamase Assay, Phase 2 (AID 2283591);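 further: compound exposure lasted 16 h at 37 °C; actives lower the ATP signal meaning cytotoxicity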
In short: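 HCT-116 p53-bla cells (4000/well) rested 5 h at 37C, then received compounds in DMSO (217-fold dilution) for 16 h at 37C, 5% CO2. After the CCF4 read, CellTiter-Glo was added; ATP luminescence was read after 30 min at room temperature.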

[3] = molecular target: Cellular tumor antigen p53 (Homo sapiens) (UniProt P04637); test: TOX21_p53_BLA_p2_ratio: Tox21 HCT-116 p53 Agonism Beta-lactamase Assay, Ratio, Phase 2 (AID 2283592)
In short: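 DMSO-normalized, positive-direction endpoint derived from the 460 nm/530 nm FRET ratio in HCT116 p53 beta-lactamase reporter cells exposed 16 h at 37C and loaded with CCF4-AM for 2 h.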

[4] = TOX21_p53_BLA_p3_viability: Viability Assessment in the Tox21 HCT-116 p53 Agonism Beta-lactamase Assay, Phase 3 (AID 2283593);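 further: cells exposed to compound for 16 h before reading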
In short: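 HCT-116 cells (4000/well) rested 5 h at 37C, then got DMSO compounds by pin tool (217-fold dilution) for 16 h at 37C, 5% CO2. After the bla read, CellTiter-Glo was added and luminescence read at 30 min, room temperature.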

[5] = molecular target: Cellular tumor antigen p53 (Homo sapiens) (UniProt P04637); test: TOX21_p53_BLA_p3_ratio: Tox21 HCT-116 p53 Agonism Beta-lactamase Assay, Ratio, Phase 3 (AID 2283596)
In short: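 Cells were seeded at 4000/well, rested 5 h at 37C, then dosed with DMSO compound solutions (217-fold dilution) for 16 h. CCF4-AM substrate was loaded for 2 h at room temperature, and the 460/530 nm emission ratio was fitted for gain of signal versus DMSO.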

[6] = TOX21_p53_BLA_p4_viability: Viability Assessment in the Tox21 HCT-116 p53 Agonism Beta-lactamase Assay, Phase 4 (AID 2283597);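 further: hits lower the luminescence signal meaning cytotoxicity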
In short: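 In this multiplexed secondary endpoint, HCT116 cells (4000 per well, compound at 5 h, 16 h treatment) received CellTiter-Glo after the beta-lactamase read. Luminescence after 30 min RT reflects ATP, and falling signal marks cytotoxicity.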

[7] = molecular target: Cellular tumor antigen p53 (Homo sapiens) (UniProt P04637); test: TOX21_p53_BLA_p5_ratio: Tox21 HCT-116 p53 Agonism Beta-lactamase Assay, Ratio, Phase 5 (AID 2283599)
In short: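 HCT-116 cells carrying a p53-inducible beta-lactamase reporter were seeded at 4000 cells/well and dosed after 5 h with compound in DMSO (217-fold dilution). After 16 h at 37C, CCF4-AM substrate was added for 2 h, and the 460/530 nm emission ratio was scored as gain-of-signal versus DMSO.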

[8] = TOX21_p53_BLA_p5_viability: Viability Assessment in the Tox21 HCT-116 p53 Agonism Beta-lactamase Assay, Phase 5 (AID 2283600)
In short: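 Here cell health was gauged by ATP levels in wells holding 4000 cells, each treated 16 h with DMSO-delivered compounds at 217-fold dilution; reduced luminescence marked toxicity.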

[9] = molecular target: Cellular tumor antigen p53 (Homo sapiens) (UniProt P04637); test: TOX21_p53_BLA_p4_ratio: Tox21 HCT-116 p53 Agonism Beta-lactamase Assay, Ratio, Phase 4 (AID 2283601)
In short: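 HCT116 cells carrying an inducible beta-lactamase reporter were plated at 4000 cells/well, rested 5 h, then exposed to compounds in DMSO (217-fold dilution) for 16 h at 37C. CCF4-AM substrate was loaded 2 h at room temperature; 460/530 nm emission ratio scored gain-of-signal versus DMSO.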

Chain of Cellular tumor antigen p53 (Homo sapiens) (P04637 whole entry, looked up): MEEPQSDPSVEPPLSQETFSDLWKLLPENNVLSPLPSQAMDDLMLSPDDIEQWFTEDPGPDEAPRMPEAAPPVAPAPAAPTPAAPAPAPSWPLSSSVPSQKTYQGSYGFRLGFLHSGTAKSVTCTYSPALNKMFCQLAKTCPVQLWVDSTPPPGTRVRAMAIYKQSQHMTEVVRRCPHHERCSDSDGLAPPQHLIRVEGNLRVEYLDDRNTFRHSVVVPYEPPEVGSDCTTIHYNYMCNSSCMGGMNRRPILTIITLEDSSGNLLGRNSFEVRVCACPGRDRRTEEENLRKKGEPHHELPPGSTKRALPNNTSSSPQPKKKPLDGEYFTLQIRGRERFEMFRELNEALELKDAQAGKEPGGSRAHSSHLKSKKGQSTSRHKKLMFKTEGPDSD

For `C/C=C\C/C=C/CCCCCCCCOC(C)=O`, the outcome [1] was “inactive”, the outcome [2] was “inactive” and the outcome [3] was “inactive”. For the same molecule, the outcome [4] was “inactive”, the outcome [5] was “inactive” and the outcome [6] was “inactive”. The outcome [7] was “inactive”, the outcome [8] was “inactive” and the outcome [9] was “inactive”.

In the case of `CCCCCCCCCCCCCOP(=O)(O)O`, the outcome [1] is reported as “inactive”, the outcome [2] is reported as “inactive” and the outcome [3] is reported as “inactive”. The AC50 [4] was 72.2 µM (active), the AC50 [5] was 86.8 µM (active) and the outcome [6] was “inactive”. The outcome [9] was “inactive”.

In the case of `O=[N+]([O-])C1(Br)COCOC1`, the outcome [1] is reported as “inactive”, the outcome [2] is reported as “inactive” and the outcome [3] is reported as “inactive”. For the same molecule, the outcome [4] was “inactive”, the outcome [5] was “inactive” and the outcome [6] was “inactive”. The outcome [7] was “inactive” and the outcome [9] was “inactive”.

With `O=c1[nH]nc(-c2ccc([N+](=O)[O-])o2)o1` the outcome [1] was “inactive”, the outcome [2] was “inactive” and the outcome [3] was “inactive”. For the same molecule, the outcome [4] was “inactive”, the outcome [5] was “inactive” and the outcome [6] was “inactive”. The outcome [7] was “inactive”, the outcome [8] was “inactive” and the outcome [9] was “inactive”.

For `Nc1ccc(-c2ccc(F)cc2)cc1`, the outcome [1] was “inactive”, the outcome [2] was “inactive” and the outcome [3] was “inactive”. For the same molecule, the outcome [4] was “inactive”, the outcome [5] was “inactive” and the outcome [6] was “inactive”. The outcome [7] was “inactive” and the outcome [9] was “inactive”.

With `CC(C)c1ccc2c(c1)CC[C@H]1[C@](C)(CN)CCC[C@]21C` the AC50 [1] was 9.98 µM (active), the AC50 [2] was 42.6 µM (active) and the AC50 [3] was 47.1 µM (active). The AC50 [4] was 32.3 µM (active), the AC50 [5] was 72.5 µM (active) and the AC50 [6] was 49.6 µM (active). The AC50 [7] was 78.5 µM (active), the AC50 [8] was 63.5 µM (active) and the AC50 [9] was 85.8 µM (active).

With `Cn1c([N+](=O)[O-])cnc1COC(N)=O` the outcome [1] was “inactive”, the outcome [2] was “inactive” and the outcome [3] was “inactive”. The outcome [4] was “inactive”, the outcome [5] was “inactive” and the outcome [6] was “inactive”. The outcome [8] was “inactive” and the outcome [9] was “inactive”.

In the case of `Nc1nc2ccccc2[nH]1`, the outcome [1] is reported as “inactive”, the outcome [2] is reported as “inactive” and the outcome [3] is reported as “inactive”. For the same molecule, the outcome [4] was “inactive”, the outcome [5] was “inactive” and the outcome [6] was “inactive”. For the same molecule, the outcome [7] was “inactive”, the outcome [8] was “inactive” and the outcome [9] was “inactive”.

In the case of `[Cl][In]([Cl])[Cl]`, the outcome [1] is reported as “inactive”, the outcome [2] is reported as “inactive” and the outcome [3] is reported as “inactive”. The outcome [4] was “inactive”, the outcome [5] was “inactive” and the outcome [6] was “inactive”. For the same molecule, the outcome [7] was “inactive”, the outcome [8] was “inactive” and the outcome [9] was “inactive”.

For `O=C(Nc1cccc(C(F)(F)F)c1)c1cc(Br)cc(Br)c1O`, the outcome [1] was “inactive”, the AC50 [2] was 747 nM (active) and 1.12 µM (active) and the AC50 [3] was 181 nM (active) and 1.14 µM (active). For the same molecule, the AC50 [4] was 429 nM (active) and 1.04 µM (active), the AC50 [5] was 306 nM (active) and 746 nM (active) and the AC50 [6] was 1.82 µM (active) and 1.7 µM (active). For the same molecule, the outcome [8] was “inactive” and the AC50 [9] was 3.52 µM (active) and 8.65 µM (active).

With `CC(=O)[C@@]1(O)CC[C@H]2[C@@H]3C[C@H](C)C4=CC(=O)C=C[C@]4(C)[C@@]3(F)[C@@H](O)C[C@@]21C` the outcome [1] was “inactive”, the outcome [2] was “inactive” and the outcome [3] was “inactive”. For the same molecule, the outcome [4] was “inactive”, the outcome [5] was “inactive” and the outcome [6] was “inactive”. For the same molecule, the outcome [7] was “inactive” and the outcome [9] was “inactive”.

For `CCCCCCCCCCC=CC#N`, the outcome [1] was “inactive”, the outcome [2] was “inactive” and the outcome [3] was “inactive”. For the same molecule, the outcome [4] was “inactive”, the outcome [5] was “inactive” and the outcome [6] was “inactive”. For the same molecule, the outcome [7] was “inactive”, the outcome [8] was “inactive” and the outcome [9] was “inactive”.

With `O=C1CCCCCN1SSN1CCCCCC1=O` the outcome [1] was “inactive”, the outcome [2] was “inactive” and the AC50 [3] was 86.6 µM (active). The outcome [4] was “inactive”, the outcome [5] was “inactive” and the outcome [6] was “inactive”. The outcome [8] was “inactive” and the outcome [9] was “inactive”.

For `CN1C(=O)N(C)C(O)C1O` (configuration not stated), the outcome [1] was “inactive”, the outcome [2] was “inactive” and the outcome [3] was “inactive”. For the same molecule, the outcome [4] was “inactive”, the outcome [5] was “inactive” and the outcome [6] was “inactive”. For the same molecule, the outcome [7] was “inactive”, the outcome [8] was “inactive” and the outcome [9] was “inactive”.

In the case of `CC(=O)NS(=O)(=O)c1ccc(N)cc1`, the outcome [1] is reported as “inactive”, the outcome [2] is reported as “inactive” and the outcome [3] is reported as “inactive”. For the same molecule, the outcome [4] was “inactive”, the outcome [5] was “inactive” and the outcome [6] was “inactive”. For the same molecule, the outcome [7] was “inactive”, the outcome [8] was “inactive” and the outcome [9] was “inactive”.

In the case of `NCCCN1CCN(CCCN)CC1`, the outcome [1] is reported as “inactive”, the outcome [2] is reported as “inactive” and the outcome [3] is reported as “inactive”. For the same molecule, the outcome [4] was “inactive”, the outcome [5] was “inactive” and the outcome [6] was “inactive”. For the same molecule, the outcome [7] was “inactive” and the outcome [9] was “inactive”.

For `O=C1c2cccc(O)c2C(=O)c2c(O)cc(CO)cc21`, the outcome [1] was “inactive”, the outcome [2] was “inactive” and the AC50 [3] was 31.7 µM (active). The outcome [4] was “inactive”, the outcome [5] was “inactive” and the outcome [6] was “inactive”. For the same molecule, the AC50 [7] was 33.3 µM (active), the outcome [8] was “inactive” and the outcome [9] was “inactive”.

With `CC(=O)Oc1ccc(C)cc1` the outcome [1] was “inactive”, the outcome [2] was “inactive” and the outcome [3] was “inactive”. For the same molecule, the outcome [4] was “inactive”, the outcome [5] was “inactive” and the outcome [7] was “inactive”. For the same molecule, the outcome [8] was “inactive” and the outcome [9] was “inactive”.

With `CCCCCCCCCCCSCC(=O)O` the outcome [1] was “inactive”, the AC50 [2] was 62 µM (active) and the AC50 [3] was 83.3 µM (active). For the same molecule, the outcome [4] was “inactive”, the outcome [5] was “inactive” and the AC50 [6] was 84 µM (active). For the same molecule, the AC50 [7] was 83.5 µM (active), the AC50 [8] was 74 µM (active) and the AC50 [9] was 86.7 µM (active).

For `CC1OC1C1CCC2(C)OC2C1` (configuration not stated), the outcome [1] was “inactive”, the outcome [2] was “inactive” and the outcome [3] was “inactive”. For the same molecule, the outcome [4] was “inactive”, the outcome [5] was “inactive” and the outcome [6] was “inactive”. The outcome [7] was “inactive” and the outcome [9] was “inactive”.

In the case of `Cc1cc(C)c(C)c(C)c1`, the outcome [1] is reported as “inactive”, the outcome [2] is reported as “inactive” and the outcome [3] is reported as “inactive”. The outcome [4] was “inactive”, the outcome [5] was “inactive” and the outcome [6] was “inactive”. The outcome [7] was “inactive” and the outcome [9] was “inactive”.
